Screens deposited in PubChem by National Center for Advancing Translational Sciences (NCATS).
Shown are actives, neighbours in structure and some others; about 19% of the full set was active somewhere.
DT40 TDP1 CPT: growth inhibition of DT40 Tdp1-/-;hTDP1 cells with camptothecin (screen for TDP1 inhibitors); chicken DT40 Tdp1-/-;hTDP1 cells + 20 nM CPT, ATP luminescence, 48 h; actives 12% (n = 420,000); Potency, µM (titrated, usually from 46.2 µM), inactives show top-dose activity change, negative = growth inhibition, actives largely listed as inhibitors; also: potency is read from the fitted curve at half-maximal effect; nearly all actives have a fitted effect of over 55% in size
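Chicken DT40 Tdp1-/- cells stably complemented with human TDP1 were seeded at 400 cells/well in medium containing 20 nM camptothecin, exposed to pin-transferred compounds, and grown at 37 °C for at least 48 hr. Viability was read as ATP luminescence.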
ELG1 repair inh: inhibitors of ELG1-dependent DNA repair in HEK293T cells; AID 504467; actives 2.3% (n = 330,000); Potency, µM (series often up to 46.1 µM), inactives show at the top dose activity change, negative = inhibition, actives largely listed as inhibitors; HEK293T ELG1-luciferase reporter, luminescence, 16 h; DNA damage induced by 5-fluorouridine; also: potency is read from the fitted curve at half-maximal effect; nearly all actives have a fitted effect of over 55% in size
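DMSO vehicle served as the neutral condition. Each well held 2,000 cells given 5-fluorouridine plus compound; after 16 hr at 37 °C/5% CO2, ONE-Glo was added and luciferase measured 30 min later.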
HT1080 IDH1KD tx: kills HT-1080 cells with IDH1 knockdown. HT-1080 IDH1 knockdown viability, ATP luminescence, 48 h. Potency, µM (titrated, usually from 46.1 µM), without a hit: at the highest dose activity, negative = toxicity, usual class: cytotoxic. actives 2% (n = 360,000). AID 686971;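 also: potency is read from the fitted curve at half-maximal effect; 0% = DMSO wells and -100% = cell-free medium wells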
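In this qHTS, HT-1080 cells depleted of IDH1 are exposed for 48 h at 37 °C to compound titrations. Toxicity is scored from CellTiter-Glo luminescence, with DMSO as full viability and medium alone as none.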
IL-1B inflam inh: inhibitors of inflammasome signaling (IL-1 beta secretion); activity change, % at 57.5 µM; THP-1 LPS/ATP IL-1B secretion, AlphaLISA, 16 h; stronger effect = lower value; actives 4.7% (n = 360,000); in the data active = activity change below about -50%; inconclusive = mostly about -30% to -49%
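THP-1 cells pretreated 1 hr with compounds (up to 57.5 uM final), then stimulated with LPS (250 ng/mL final) plus ATP (1.25 mM final); secreted IL-1B measured by AlphaLISA after 16 hr, decreased signal indicating inhibition.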
TDP1 cell noCPT: qHTS for Inhibitors of human tyrosyl-DNA phosphodiesterase 1 (TDP1): qHTS in cells in absence of CPT. Potency, µM (doses to about 46.2 µM), for the others: at the highest dose activity change, negative = growth inhibition, usual class: inhibitors. DT40 Tdp1-/- hTDP1 cells, no CPT, ATP luminescence, 48 h. actives 15% (n = 420,000); also: potency is read from the fitted curve at half-maximal effect; nearly all actives have a fitted effect of over 55% in size
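Growth kinetics read by CellTiter-Glo luminescence after ≥48 hr at 37 °C. Cells: DT40 Tdp1-/- stably carrying human TDP1, 400 per well, compound exposure in the absence of CPT (DMSO vehicle).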
HT1080NT lethal: kills 2HG-producing HT-1080-NT fibrosarcoma cells. HT-1080-NT fibrosarcoma viability, CellTiter-Glo ATP luminescence, 48 h. Potency, µM (doses to about 46.1 µM), without a hit: at the highest dose activity, negative = less viability, usual class: cytotoxic. actives 1.6% (n = 360,000). AID 686970;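 also: NT is the 2HG producing partner of a matched IDH1 knockdown line; potency is read from the fitted curve at half-maximal effect; 0% = DMSO-treated cells and -100% = media-only wells without cells; nearly all actives have a fitted effect of over 55% in size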
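Toxicity toward the 2HG-producing NT line was scored as %Activity, normalised to DMSO and no-cell wells, from CellTiter-Glo luminescence after 48 hours' treatment.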
* marks the source's active call; other numbers are inactive results; i = inactive; u = inconclusive; x = no result given; [ ] = remark or other dose. Unless noted, calls follow the shape of the dose curve; as a rule, active = well fitted curve in the direction sought with a large enough effect; inconclusive = small, poorly fitted or top-dose-only effect, or another doubt; inactive = no such curve, though single readings can be large; an effect the other way counts as inactive or inconclusive. Unless noted, % is scaled to controls: 0 for no effect and ±100 for the full control effect.

SMILES	DT40 TDP1 CPT	ELG1 repair inh	HT1080 IDH1KD tx	IL-1B inflam inh	TDP1 cell noCPT	HT1080NT lethal
COc1cccc(C2=NN(C(=O)C3CC3)C(O)(C(F)(F)F)C2)c1 (stereo not given)	u	x	-3.5%	0.3	u	-5.2%
O=C(COC(=O)c1ccc(F)c(S(=O)(=O)N2CCCCC2)c1)NCc1ccc(F)cc1	4.3%	6.2%	-1.5%	19.2	u	-20.1%
CCOC(=O)C(NC(=O)CCl)(Nc1sc(C)c(CC)c1C#N)C(F)(F)F (stereo not given)	u	-20.8%	-24.2%	-106.9*	6.51µM*	u
CC(C)(C)Nc1nc(Oc2ccc(=O)n(-c3ccccc3)n2)nc(N2CCOCC2)n1	u	-20.9%	-6.2%	-11.3	20.6µM*	-1.9%
COc1ccccc1N1C(=O)N(CC(=O)C(C)(C)C)c2ccccc2S1(=O)=O	-22.4%	27.9%	6.5%	5.8	u	15.9%
CC(C=NNc1ccc([N+](=O)[O-])cn1)=Cc1ccccc1	u	x	8.3%	-9.3	u	8.8%
COc1ccccc1-c1noc(CSc2nc3ccc(C)cc3[nH]2)n1	u	x	x	x	16.4µM*	x
Cc1ccc(Oc2ccccc2NC(=O)CSCC(=O)Nc2cc(C)on2)cc1	8.2µM*	1.5%	u	7.0	10.3µM*	u
O=C(CC1NC(=O)NC1=O)Nc1ccc(Cl)cc1 (stereo not given)	-19.1%	12.6%	0.4%	3.8	21.0%	-3.5%
OC(CN1CCN(C(c2ccccc2)c2ccccc2)CC1)c1ccc(Br)cc1 (stereo not given)	18.4µM*	u	0.0%	-1.5	u	0.6%
CCOc1cc(/C=C2/C(=O)ON=C2C)ccc1O	-16.7%	-1.6%	-0.6%	-9.9	5.1%	7.8%
CCOC(=O)C(C(=O)OCC)C(Nc1cccc(Br)c1)c1ccccc1 (stereo not given)	14.6µM*	u	u	-68.4*	u	u
O=S1(=O)CCN2N=C(C34CC5CC(CC(C5)C3)C4)SC2=N1	2.4%	-18.3%	2.2%	7.1	u	-0.6%
CC1(C(=O)Nc2cccc3ncccc23)CCN1C(=O)Cc1ccc(-c2ccccc2)cc1 (stereo not given)	23.1µM*	x	u	-10.0	16.4µM*	u
CC(C)N(Cc1nc(-c2ccc(Cl)cc2)no1)Cc1nccn1C	u	-25.0%	-0.4%	-13.0	16.4µM*	0.5%
O=C(O)c1cccc(O)c1O	-7.0%	x	-1.8%	7.6	1.5%	u
COc1ccccc1NC(=O)CSCc1cc(=O)c2c(C)cc(C)cc2[nH]1	15.8%	x	x	x	u	x
Cc1ncc2c(c1CNC(=O)/C=C/c1cccs1)CCN(C(=O)C1CC(=O)OC13CCCCC3)C2 (stereo not given)	8.3%[9.04 µM]	x	x	x	-9.4%	x
COc1ccc(C(C(=O)NC2CCCCC2)n2c(=O)c(-c3cc4ccccc4[nH]3)nc3ccccc32)cc1 (stereo not given)	u	x	-16.3%	26.9	14.6µM*	-21.2%
Cc1ccc(O)c(C(=O)c2cnc3c(c2)CN(CCC(C)C)C(=O)N3)c1	10.3µM*	21.3%	u	-14.8	11.6µM*	u
COc1ccc(NC(=O)CN(C)C(=O)CNC(=O)c2ccc(C)s2)cc1	-4.4%	u	1.0%	14.3	8.0%	1.9%
O=C(Nc1ccc2c(c1)OCO2)c1ccc2nc([C@@H]3O[C@H](CO)[C@H](O)[C@H](O)[C@H]3O)[nH]c2c1	-20.2%	x	1.0%	32.1	0.0%	12.2%
COc1cc(OC)c(-c2nn3c(C4CCCCC4)nnc3s2)cc1OC	u	20.6µM*	u	-8.4	u	5.0%
Cc1cccc(N(CC(=O)NC2CC2)S(=O)(=O)c2ccc(Cl)cc2)c1	-18.5%	0.9%	3.5%	i	-0.6%	4.8%
Cc1cccc(CSC2=CS(=O)(=O)c3ccccc3N2)c1	u	-1.6%	-14.2%	-5.4	23.1µM*	-9.1%
SMILES	DT40 TDP1 CPT	ELG1 repair inh	HT1080 IDH1KD tx	IL-1B inflam inh	TDP1 cell noCPT	HT1080NT lethal
COc1ccc(Cl)cc1NC(=O)C1CCN(S(=O)(=O)c2ccc(F)cc2)CC1	u	x	x	x	18.4µM*	x
O=C(CSc1ccc(Cl)cc1)NNC(=O)c1ccncc1	-15.0%	22.3%	2.7%	9.4	4.8%	-2.1%
CCCCCCCCNS(=O)(=O)CCNCc1ccccc1	u	x	-2.5%	u	u	-5.2%
Cc1cc(/C=C(\C#N)C(N)=O)c(C)n1-c1ccc(N2CCOCC2)c([N+](=O)[O-])c1	23.1µM*	23.1µM*	-7.8%	-0.4	23.1µM*	3.2%
COc1ccc2c(c1)CC/C(=C\C=C\c1ccccc1OC)C2=O	u	u	18.9%	-1.2	u	19.7%
COc1ccccc1C(=O)NNC(=O)CN(C)S(=O)(=O)c1ccc(Cl)cc1	-28.1%	x	8.6%	-22.8	-18.2%	17.4%
CSCC[C@H](NC(=O)[C@H](Cc1c[nH]c2ccccc12)NC(=O)CCNC(=O)OC(C)(C)C)C(=O)N[C@@H](CC(=O)O)C(=O)N[C@@H](Cc1ccccc1)C(N)=O	-10.0%	x	x	x	-7.7%	x
O=C(NC1CCCC1)c1ccc2c(c1)N(Cc1ccccc1)CCS2	u	u	-5.8%	-4.5	18.4µM*	-5.6%
CC(=O)Oc1ccc(C(=O)Nc2cccc(C(=O)c3cccc(NC(=O)c4ccc(OC(C)=O)cc4)c3)c2)cc1	u	23.1µM*	u	11.1	23.1µM*	u
Cc1cc(C)nc(/N=C(\N)Nc2ccc(S(=O)(=O)Nc3nccc(C)n3)cc2)n1	-13.9%	7.7%	-19.5%	32.3	-1.7%	7.8%
O=[N+]([O-])c1ccc(-c2ccc(/C=N/c3c(-c4ccco4)nc4ccccn34)o2)cc1	20.6µM*	u	u	12.7	7.31µM*	u
COC(=O)C1CCN(C(=O)[C@H](C)NC(=O)C2CC(=O)N(c3ccc(F)cc3)C2)CC1 (stereo not given in full)	2.0%	u	13.9%	-3.8	21.4%	0.0%
O=C(NCC(=O)N1CCN(c2ccc(C(F)(F)F)cn2)CC1)c1ccc(Br)o1	20.6µM*	-16.4%	0.1%	9.1	6.51µM*	1.0%
CC(C)(C)c1cc(C(=O)N/N=C/c2ccccc2O)n(-c2ccccc2)n1	6.51µM*	u	u	62.1	6.51µM*	u
COc1cc(OC)cc(C(=O)N[C@H](C(=O)N2CCc3ccccc32)C(C)C)c1	u	-19.5%	u	24.7	u	-25.4%
COc1ccc([N+](=O)[O-])cc1NC(=O)C(C)OC(=O)CN1C(=O)C2CC=CCC2C1=O (stereo not given)	7.9%	13.5%	-9.4%	-62.9*	-18.5%	-11.1%
